In the library only some 1.7% were active in any assay of this set; here they are far more common.
GLP1R inv ag: qHTS of GLP-1 Receptor Inverse Agonists (Inhibition Mode). HEK293 GLP-1R CRE-luciferase, luminescence, 24 h; GLP-1R form is constitutively active. Potency, µM (doses to about 38.3 µM), for inactives: at the top dose activity change, negative = inhibition, hits mostly inhibitors. hit rate 1.6% among 410,000. AID 624417, 2012; also: % is scaled to controls: 0 for no effect and ±100 for the full control effect; nearly all actives have a fitted effect of over 55% in size
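Luminescence readout: a drop in cAMP-driven luciferase signal flags inverse agonism at a constitutively active GLP-1R stably expressed in HEK293. Compound exposure lasted 24 hr at 37 deg C, 5% CO2.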
PTHR1 ag: qHTS for PTHR1 Agonists: Primary Screen. Parathyroid hormone/parathyroid hormone-related peptide receptor (Homo sapiens), Q03431. HEK293 GP2 PTHR1 cells, GloSensor cAMP luminescence, 1 h. Potency, µM (series often up to 115 µM), inactives show at the highest dose activation, usual class: activators. hit rate 0.075% among 410,000. AID 743266, 2014; also: nearly all actives have a fitted effect of over 55% in size
Target sequence (Q03431 whole entry, looked up): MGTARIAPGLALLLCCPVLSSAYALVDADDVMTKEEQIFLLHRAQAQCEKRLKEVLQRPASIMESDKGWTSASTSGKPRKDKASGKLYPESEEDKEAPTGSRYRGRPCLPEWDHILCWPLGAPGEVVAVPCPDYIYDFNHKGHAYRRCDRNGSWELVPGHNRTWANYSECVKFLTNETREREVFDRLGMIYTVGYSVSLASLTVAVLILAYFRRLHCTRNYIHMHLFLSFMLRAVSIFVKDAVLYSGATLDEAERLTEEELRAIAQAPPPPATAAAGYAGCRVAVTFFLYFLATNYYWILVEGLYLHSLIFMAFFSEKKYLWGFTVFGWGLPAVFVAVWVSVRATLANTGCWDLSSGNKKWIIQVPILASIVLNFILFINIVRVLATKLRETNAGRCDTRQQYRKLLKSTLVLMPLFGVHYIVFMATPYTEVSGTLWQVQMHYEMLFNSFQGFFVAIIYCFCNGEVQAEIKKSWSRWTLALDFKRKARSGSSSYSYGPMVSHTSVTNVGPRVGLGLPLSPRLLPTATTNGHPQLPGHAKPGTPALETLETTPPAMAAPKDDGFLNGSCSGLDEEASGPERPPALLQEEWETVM
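HEK-293-derived GP2 cells expressing PTHR1 and a GloSensor cAMP reporter, 3,000/well, plated overnight, given luciferin plus IBMX (each 0.5 mM as added) for 1 h at 37 °C, then compound for 1 h at 37 °C. Luminescence was read after 15 min at room temperature.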
GLP1R cytotox: qHTS of GLP-1 Receptor Inverse Agonists: Cytotox Screen; HEK293 cAMP-luciferase reporter cells, luminescence, 24 h; Potency, µM (top dose mostly 38.3 µM), inactives show top-dose activity change, negative = inhibition, usual class: inhibitors; hit rate 0.13% among 410,000;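 also: loss of luciferase light is scored as toxicity; % is scaled to controls: 0 for no effect and ±100 for the full control effect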
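Compound-treated cells are incubated 24 hr at 37 deg C under 5% CO2 after a 12 hour attachment period, then luciferase detection reagent is added and luminescence is measured following 12 min at room temperature; lowered signal indicates toxicity.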
GLP1R ag: qHTS of GLP-1 Receptor Agonists; Glucagon-like peptide 1 receptor (Homo sapiens), P43220; HEK293 GLP-1R CRE-luciferase, luminescence, 4-6 h; cells express a hypersensitive GLP-1R form; Potency, µM (top dose mostly 45.6 µM), for inactives: at the highest dose activation, actives largely listed as activators; hit rate 0.007% among 380,000; also: % of control where 0% means no effect
An asterisk follows results filed as active; [ ] = remark or other dose. Calls follow the shape of the dose curve; as a rule, active = well fitted curve in the direction sought with a large enough effect; inconclusive = small, poorly fitted or top-dose-only effect, or another doubt; inactive = no such curve, though single readings can be large; an effect the other way counts as inactive or inconclusive. Potency is read from the fitted curve at half-maximal effect.

Cc1ccn2c(=O)cc(COc3ccc(NC(=O)COc4ccc(C)c(C)c4)cc3)nc2c1 was read as GLP1R inv ag 1.8%, PTHR1 ag -18.7% and GLP1R cytotox 0.0%.
`O=C(CCn1c(=O)c2cccn2c2cccnc21)N1CCN(c2ccc(F)cc2)CC1` gave GLP1R inv ag 1.1%, PTHR1 ag inactive and GLP1R cytotox -3.1%.
Screening COc1ccc(Br)cc1C(=O)Nc1ccc2oc(-c3cccnc3)nc2c1 returned GLP1R inv ag 7.0%, PTHR1 ag inactive and GLP1R cytotox -5.6%.
Screening CCC1CN(C(=O)N2CCC(C(=O)NCCc3cc(OC)ccc3OC)CC2)c2ccccc2O1 (stereo unspecified) returned GLP1R inv ag 5.8%, PTHR1 ag -25.6% and GLP1R cytotox -1.7%.
Screening COc1cc2nc(Nc3ccc(C)c(Cl)c3)nc(N)c2cc1OC returned GLP1R inv ag 3.16µM*, PTHR1 ag -18.2%, GLP1R cytotox inconclusive and GLP1R ag 0.4%.
For CCC1SC2=NC(C)=C(C(=O)OCC(C)C)C(/C=C/c3ccccc3OC)N2C1=O (stereo unspecified) the results were GLP1R inv ag 7.94µM*, PTHR1 ag -40.0%, GLP1R cytotox 7.2% and GLP1R ag 24.8%.
For Cc1ccc(NNC(=O)c2c(C)noc2C)cc1Cl the results were GLP1R inv ag inconclusive, PTHR1 ag -19.6%, GLP1R cytotox -27.0% and GLP1R ag -3.0%.
`CCN1CCN(CCCNC(=O)c2ccc3c(c2)NC(=O)/C(=C\c2cccc(C)c2)S3)CC1` gave GLP1R inv ag 7.08µM*, PTHR1 ag -29.1%, GLP1R cytotox inconclusive and GLP1R ag -0.3%.
`Cn1nc(C(F)(F)F)c(-c2ccc(Br)cc2)c1NC(=O)c1cccnc1` gave GLP1R inv ag inconclusive, PTHR1 ag -7.5%, GLP1R cytotox -14.3% and GLP1R ag 7.4%.
For O=S(=O)(c1cccs1)N1CN(Cc2ccco2)c2nc3ccccc3nc21 the results were GLP1R inv ag 1.78µM*, PTHR1 ag inactive, GLP1R cytotox -16.0% and GLP1R ag 22.7%.
COc1ccc(CCNC(=O)Cc2c(C)c3c(cc(C)c4c(C)coc43)oc2=O)cc1 was read as GLP1R inv ag 8.4%, PTHR1 ag -7.0% and GLP1R cytotox -3.9%.
COc1ccc(CCNc2nc(-c3ccccc3OC)cc(C(F)(F)F)n2)cc1OC was read as GLP1R inv ag 3.55µM*, PTHR1 ag -25.0%, GLP1R cytotox 15.3% and GLP1R ag 2.8%.
For C=C(C)CNC(=S)NN=C1c2ccccc2-c2ccccc21 the results were GLP1R inv ag inconclusive, PTHR1 ag inactive, GLP1R cytotox inconclusive and GLP1R ag 11.2µM*.
Screening COc1ccc(-n2cc(C(=O)Nc3cc(F)ccc3F)c3ccccc3c2=O)cc1 returned GLP1R inv ag inconclusive, PTHR1 ag inactive and GLP1R cytotox 2.4%.
`COc1ccc(-n2c(C)cc(/C=C3/SC(=S)N(C)C3=O)c2C)cc1` gave GLP1R inv ag -16.2%, PTHR1 ag -13.7%, GLP1R cytotox -8.9% and GLP1R ag -2.3%.
Screening CCOC(=O)C1(CCOc2ccccc2)CCN(Cc2ccc(OC)cc2)CC1 returned GLP1R inv ag 10µM*, PTHR1 ag inactive, GLP1R cytotox -13.7% and GLP1R ag -1.0%.
Screening COc1cccc(CNCCc2c[nH]c3ccccc23)c1OCc1ccccc1 returned GLP1R inv ag inconclusive, PTHR1 ag -26.5%, GLP1R cytotox inconclusive and GLP1R ag 1.7%.
For CC12CC3(C)CC(C)(C1)CC(NC(=O)N1CCCC1)(C2)C3 the results were GLP1R inv ag 10µM*, PTHR1 ag inactive, GLP1R cytotox -21.9% and GLP1R ag -5.0%.
For Cc1[nH]n2c(=O)cc(C(C)C)nc2c1-c1ccccc1 the results were GLP1R inv ag -21.1%, PTHR1 ag -8.0%, GLP1R cytotox -16.5% and GLP1R ag -2.5%.
CC(C)(C)OC(=O)N(CCc1ccccc1)Cc1ccc(OCc2cccc(NC(=O)/C=C/c3ccccc3)c2)cc1 was read as GLP1R inv ag inconclusive, PTHR1 ag inactive, GLP1R cytotox 0.6% and GLP1R ag -0.3%.
CC1CCN(CC(=O)Nc2nc(-c3ccccc3)cs2)CC1 was read as GLP1R inv ag 5.62µM*, PTHR1 ag inactive, GLP1R cytotox -9.5% and GLP1R ag -8.3%.
For COC(=O)C1=C(C)N=C2SC(C#N)=C(N)N2C1c1ccc(OCc2ccccc2)cc1 (stereo unspecified) the results were GLP1R inv ag 5.01µM*, PTHR1 ag inconclusive, GLP1R cytotox 141.7% and GLP1R ag -17.2%.
COC(=O)c1cc(NCc2c(F)cccc2Cl)ccc1N1CCOCC1 was read as GLP1R inv ag -8.8%, PTHR1 ag 2.51µM*, GLP1R cytotox -1.7% and GLP1R ag 4.7%.
For Cc1cc(C)c2nc(C)cc(Nc3ccc(C(=O)N(C)C)cc3)c2c1 the results were GLP1R inv ag inconclusive, PTHR1 ag inactive, GLP1R cytotox -24.9% and GLP1R ag 9.9%.
Screening CC(=O)c1ccc(OCC(=O)Nc2ccccc2N2CCCC2)cc1 returned GLP1R inv ag -13.1%, PTHR1 ag -3.6%, GLP1R cytotox -18.5% and GLP1R ag 16.4%.
O=C(Nc1ccc2c(c1)OCCO2)c1cc2sccc2n1Cc1ccc(F)cc1 was read as GLP1R inv ag 5.62µM*, PTHR1 ag -21.7%[57.5 µM], GLP1R cytotox -8.0% and GLP1R ag -10.6%.
`Oc1ccccc1CNCCCNCc1ccccc1O` gave GLP1R inv ag 8.91µM*, PTHR1 ag -2.9%, GLP1R cytotox inconclusive and GLP1R ag -2.7%.
`COc1ccc(C(=O)C(CCCCC(CN(C)C)C(=O)c2ccc(OC)cc2)CN(C)C)cc1` (stereo unspecified) gave GLP1R inv ag 0.0%, PTHR1 ag inactive, GLP1R cytotox inconclusive and GLP1R ag 17.4%.
For CCC1CCc2sc(C(=O)N(C)CC(=O)Nc3ccc(OC)cc3)cc2C1 (stereo unspecified) the results were GLP1R inv ag 10µM*, PTHR1 ag inactive, GLP1R cytotox -5.1% and GLP1R ag 13.5%.
Screening O=C(O)C1C2C=CC(C2)C1C(=O)NCc1ccc(Cl)c(Cl)c1 (stereo unspecified) returned GLP1R inv ag 11.2µM*, PTHR1 ag -5.8%, GLP1R cytotox -14.1% and GLP1R ag 3.0%.
`CC(NC(=O)NC1CCCCC1)c1ccc2c(c1)OCO2` (stereo unspecified) gave GLP1R inv ag inconclusive, PTHR1 ag -5.4%, GLP1R cytotox -2.7% and GLP1R ag 4.1%.
CCCCC(=O)Oc1ccccc1C1SCc2cc(C)c(C)cc2CS1 was read as GLP1R inv ag -32.5%, PTHR1 ag -44.0%, GLP1R cytotox 4.7% and GLP1R ag -4.4%.
